Experimental data as given in PubChem BioAssay (NCI).
The panel holds about 83,000 compounds, 20% with a hit somewhere; the sample as a whole holds those more often.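 Assay: single dose, 48 h. Readout: percent growth (0 = no net growth; negative = cell death). Active: <10.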 A number with no mark means an inactive call. Active and inactive are the calls of the source.

Key:
Assay in all cases: NCI-60 one-dose screen, 48 h (100 = growth as untreated, 0 = no growth, -100 = all killed)
[1] = tested on: BT-549 breast; conditions: 10 µM unless noted
[2] = tested on: MDA-MB-435 melanoma; conditions: 10 µM unless noted
[3] = tested on: SW-620 colon; conditions: 10 µM unless noted
[4] = tested on: MCF7 breast; conditions: 10 µM
[5] = tested on: HCT-116 colon; conditions: 10 µM unless noted
[6] = tested on: KM12 colon; conditions: 10 µM unless noted
[7] = tested on: HCC-2998 colon; conditions: 10 µM unless noted

Compound | growth [1] | growth [2] | growth [3] | growth [4] | growth [5] | growth [6] | growth [7]
O=C1/C(=C/c2ccc(O)cc2)COc2ccc(O)c(O)c21 | 57.5% | 19.5% | 28.4% | 13.8% | 20.8% | 19.8% | –
COc1ccc(C2=Nn3c(NN)nnc3SC2)cc1 | 108% | 103% | 112% | 91.4% | 112% | 101% | –
O=C(c1nc2ccccc2[nH]1)C1[C@@H](c2cccc(O)c2)C2CC3CCCCC3N2[C@@]12C(=O)Nc1cc(Cl)ccc12 (stereo not given in full) | 62.5% | 29.3% | 39.3% | 18.9% | 31.5% | 34.9% | –
Cc1ccc2sc3c(NCCCNCCO)nc4ccccc4c3c(=O)c2c1 | 90.2% | -80% (active) | -78.2% (active) | -78.8% (active) | -67% (active) | -50.4% (active) | –
Cc1c(C(=O)OCCO)cc(-c2ccc(Cl)cc2)n1-c1ccc(Cl)cc1Cl | 92.8% | 4.72% (active) | 67.3% | 44.3% | 60.3% | 52.4% | –
COc1cc(C2C3=C(COC3=O)N(CCO)c3cc4c(cc32)CCC4)cc(OC)c1O (stereo not given) | -7.32% (active) | -26.8% (active) | 12.1% | – | 8.94% (active) | -20.6% (active) | -22.4% (active)
COc1ccc(Cn2cc(Cn3cc(C=C4C(=O)NC(=O)NC4=O)c4ccccc43)nn2)cc1 | 99.5% | 90.8% | 85.9% | 75.8% | 80.1% | 93% | –
O=C(Nc1ccc(N2CCNCC2)cc1)c1[nH]ncc1Nc1cc(C2CC2)ncn1 | 42.9% | 50.6% | 33.1% | 37% | 14.6% | 21.1% | –
O=c1nc2sc3nc4ccccc4cc3cc-2s1 | 112% | 117% | 107% | 98.1% | 102% | 129% | –
CCCCCCn1c(=N)n(CC(O)COc2cccc(C)c2)c2ccccc21 (stereo not given) | 36.6% | -77.3% (active) | -65.9% (active) | -51.6% (active) | -33.8% (active) | -43.8% (active) | –
COc1ccc(-n2c(C(O)c3ccccc3)nn(CN3CCOCC3)c2=S)cc1 (stereo not given) | 108% | 106% | 87% | 105% | 105% | 99.8% | –
O=C(Cn1cc(COc2ncnc3c2cnn3-c2ccccc2)nn1)Nc1ccccn1 | 94% | 98% | 102% | 90.4% | 98.2% | 100% | –
O=C(NC1C(O)OC(CO)C(O)C1O)NS(=O)(=O)c1ccc(Cl)cc1 (stereo not given) | 108% | 100% | 100% | 98.2% | 96.9% | 104% | –
c1ccc2cc3c(Nc4ccc(N5CCOCC5)cc4)ccnc3cc2c1 | 99.3% | 95.6% | 101% | 84% | 90.2% | 102% | –
COc1ccc(Cn2c(Br)c3c(c2Br)-c2nc(NC(=O)c4ccc(OC)cc4)sc2CC3)cc1 | 84.2% | 61.8% | 84% | 78.5% | 75.9% | 79.9% | –
O=C1C(=O)c2c(ccc3ccccc23)-c2ccccc21 | -72.6% (active) | -58.6% (active) | -73% (active) | -47.6% (active) | -53.8% (active) | 18.4% | –
Cc1cccc2c(=O)c3c(sc12)c(N1CCNCC1)nc1ccccc13 | 80% | 62.5% | 27.6% | 26.7% | 26.9% | 51.3% | –
COc1cc(/C=C2\CN(C)C/C(=C\c3cc(CN4CCOCC4)c(O)c(OC)c3)C2=O)cc(CN2CCOCC2)c1O | 94% | 29.2% | 48% | 19.5% | 21.1% | 37.4% | –
O=C(c1nc2ccccc2[nH]1)C1C(c2cccc([N+](=O)[O-])c2)C2CC3CCCCC3N2[C@@]12C(=O)Nc1cc(Cl)ccc12 (stereo not given in full) | 52.9% | 35.8% | 37.9% | 16.3% | 13% | 32.5% | –
CCOC(=O)c1c2c(c(C)n1Cc1ccc(OC)cc1)-c1oncc1CC2 | 104% | 120% | 96.4% | 97.5% | 80.2% | 87.9% | –

Compound | growth [1] | growth [2] | growth [3] | growth [4] | growth [5] | growth [6] | growth [7]
COc1cc(C(C)n2cc(-c3ccccc3)nn2)ccc1OC1CCCC1 (stereo not given) | 69.1% | 65.4% | 74.7% | 48.1% | 52.3% | 71.8% | –
COc1cc(/C=C2\CCC/C(=C\c3cc(CN4CCCCC4)c(O)c(OC)c3)C2=O)cc(CN2CCCCC2)c1O | 103% | 76.8% | 71.4% | 52.5% | 60.1% | 73.7% | –
COc1ccc(-c2cn3c(C(=O)Nc4ccccc4Cl)c(-c4ccccc4)c4c3n2CCCC4)cc1 | 86.4% | 80% | 82.5% | 71.3% | 73.2% | 82.8% | –
COc1ccc2occ(C3=C(c4c[nH]c5ccccc45)C(=O)NC3=O)c2c1 | 35.7% | 1.76% (active) | 22.6% | 21.6% | 26.5% | 20.8% | –
Cc1ccc(F)cc1NC(=O)c1cc(Cl)ccc1Nc1ccccc1 | 86.2% | 59.5% | 57.5% | 29.7% | 30.9% | 37.1% | –
N[C@@H](CC/[N+]([O-])=N/O)C(=O)O | 95.2% | 98.4% | 104% | 93.7% | 99.1% | 104% | –
O=NN(C(=O)NC1CCC(C(=O)O)CC1)C1CCC(C(=O)O)CC1 (stereo not given) | 125% | 106% | 105% | 93% | 104% | 108% | –
COc1ccc(C2C3=C(COC3=O)N(CCO)c3cc4c(cc32)CCC4)cc1 (stereo not given) | 38.4% | 0.306% (active) | 31.5% | – | 33.5% | 21.2% | 61.1%
O=C(NC(=S)Nc1cccc(NC(=S)NC(=O)c2ccccc2)c1)c1ccccc1 | 58.4% | 61.4% | 74.6% | 58.3% | 67.2% | 68% | –
CCN1CCN(C(=S)SCC(=O)Nc2nc3ccc(C)cc3s2)CC1 | 108% | 116% | 109% | 105% | 94.7% | 108% | –
COc1ccc(-c2nsc3c2NC(=O)CC3c2cccc(OC)c2)cc1 (stereo not given) | 39.6% | -30.6% (active) | 27.2% | 18.3% | 29% | 36.2% | –
COc1ccc(/C=C/C(=O)c2c(C)nc3ccccc3c2/C=C/c2ccccc2)c(OC)c1 | 89.2% | 88.9% | 80.5% | 62.6% | 51.5% | 87.4% | –
COc1ccc(Nc2cc(C)nc(NCc3ccccc3)n2)cc1 | 97.6% | 18.5% | 15% | 11.1% | 15.4% | 5.56% (active) | –
Nc1n[nH]c2ccc([C@@H]3Nc4ccc5[nH]ncc5c4[C@H]4[C@H]5CCC(C5)[C@H]43)cc12 | – | -7.49% (active) | 22.2% | 18.7% | 9.49% (active) | 11.5% | 26.2%
O=c1c2cc(F)cc(Cl)c2sc2c(Cl)nc3ccccc3c12 | – | 110% | 97.7% | 77.1% | 104% | 101% | 104%
CCOC(=O)C1(C(=O)OCC)N=C(c2ccccc2)C=C1c1ccccc1 | – | 103% | 93.3% | 79.5% | 78.4% | 93.6% | 105%
O=S1(=O)N(Cc2ccccc2)[C@@H](Cc2ccccc2)C2O[C@H]2[C@H](Cc2ccccc2)N1Cc1ccccc1 (stereo not given in full) | 63.1% | 60.1% | 50.6% | – | 17% | 40.2% | 61.4%
O=C(O)c1cn(C2CC2)c2cc(N3CCN(C(=O)C[n+]4ccccc4)CC3)c(F)cc2c1=O | – | 99.9% | 105% | 101% | 99.3% | 103% | 106%
COc1ccc(/C=C2\CCC/C(=C\c3ccc(OC)c(OC)c3)C2=O)cc1OC | 13% | -8.1% (active) | -21.7% (active) | – | -68.3% (active) | -75.2% (active) | -30.1% (active)
Nc1ccc(-n2c(=O)oc3ccc(Cl)cc3c2=O)c(Cl)c1 | – | -5.78% (active) | 5.14% (active) | 4.1% (active) | -4.7% (active) | -33.7% (active) | 10.2%
